The source made the active and inactive calls. The rule behind the calls is not given here.

The target of the assay is Pantothenate synthetase (Mycobacterium tuberculosis (strain ATCC 25618 / H37Rv)) (UniProt P9WIL5). The assay can be described thus: Recombinant Mtb pantothenate synthetase (PanC) inhibitors, coupled enzyme, confirmatory (AID 375).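 Note: 0% = full reaction with vehicle and 100% = no enzyme background.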 As to conditions: coupled enzyme assay; at 10 µM, stronger effect = higher value.
Pantothenate synthetase (Mycobacterium tuberculosis (strain ATCC 25618 / H37Rv)), sequence (P9WIL5 whole entry, looked up): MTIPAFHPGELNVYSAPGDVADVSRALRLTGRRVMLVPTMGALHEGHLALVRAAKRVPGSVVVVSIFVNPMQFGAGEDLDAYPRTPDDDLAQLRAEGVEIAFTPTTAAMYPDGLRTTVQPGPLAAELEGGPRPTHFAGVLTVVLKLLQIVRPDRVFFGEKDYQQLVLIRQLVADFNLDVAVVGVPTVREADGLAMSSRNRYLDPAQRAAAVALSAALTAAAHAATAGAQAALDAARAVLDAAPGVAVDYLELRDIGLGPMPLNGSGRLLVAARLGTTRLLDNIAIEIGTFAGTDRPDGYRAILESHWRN
By inhibition is commonly meant the drop in the measured response relative to a control, in per cent. As for `Cc1oc2c(CN3CCCC3)c(O)ccc2c(=O)c1-c1ccccc1`, the inhibition is 0% (inactive). On to `Cc1ccc(Cn2c(=O)c3ccccc3n3c(CCC(=O)O)nnc23)cc1`, for which the inhibition is 0% (inactive). For the compound `O=C(NC1CCCCC1)C(c1ccc(Cl)cc1)N(C(=O)c1cnccn1)c1ccc2c(c1)OCO2` (configuration not stated), the inhibition is 0% (inactive). As for `c1cncc(-c2nnc(SCCSc3nnc(-c4cccnc4)o3)o2)c1`, the figure is 0% (inactive); as for `O=C(Cn1nnc(-c2cccs2)n1)OC1CCCCC1`, 4% (inactive); as for `CC(C)(C)OC(=O)N1CCN(c2ccc(NC(=O)c3cc4ccccc4oc3=O)cc2)CC1`, 6% (inactive). For `Cn1c(=O)c2c(nc(CN3CCc4ccccc4C3)n2Cc2cccc(Cl)c2)n(C)c1=O`, the inhibition was 0% (inactive). Turning to `COc1ccc(OC)c(S(=O)(=O)NCCO)c1`, the inhibition was 1% (inactive). To `COc1ccc(S(=O)(=O)N2CN(Cc3ccco3)c3nc4ccccc4nc32)cc1` belongs 0% (inactive); to `OCc1nc(CO)n(Cc2ccccc2)n1`, 0% (inactive); to `O=S(=O)(NC1CCCC1)c1ccc(S(=O)(=O)N2CCc3ccccc32)cc1`, 0% (inactive). For the compound `Cc1cc(Br)ccc1NC(=O)CCN1C(=O)c2ccncc2C1=O`, the inhibition was 0% (inactive).

On to `CNCCC=C1c2ccccc2CCc2ccccc21`, for which the inhibition is 0% (inactive). As to `O=C(c1ccco1)N1CCN(C(=O)c2ccc(Cn3cc(Br)cn3)o2)CC1`, the inhibition is 4% (inactive). `O=C(NCC(c1cccnc1)N1CCOCC1)c1cccs1` (configuration not stated): the inhibition is 0% (inactive). As for `Cc1ccc(CCNC(=O)Cn2cccc2)cc1`, the figure is 0% (inactive). To `CCOC(=O)c1cccc(NC(=O)CSc2nc3cccnc3n2C)c1` belongs 0% (inactive).
